Bioassay records deposited in PubChem BioAssay by National Center for Advancing Translational Sciences (NCATS).
SMN2 splice up: qHTS Assay for Enhancers of SMN2 Splice Variant Expression; HEK293 SMN2-luciferase splicing reporter, luminescence, 30-36 h; Potency, µM (highest dose often 46.1 µM), for the others: at the highest dose activity change, positive = activation, actives largely listed as activators; 210,000 tested, 2.8% active; further: % of control where 0% means no effect; nearly all actives have a fitted effect of over 55% in size
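HEK293 cells carry an SMN2 […]–luciferase reporter in which exon 7 inclusion puts luciferase in frame. Cells were plated 10-12 h before compound addition, then incubated 30-36 h at 37C. ONE-Glo luminescence was read; sodium butyrate at 4.5 mM final served as control.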
NPC1 promoter act: qHTS Assay for NPC1 Promoter Activators. 320,000 tested, 2.4% active. Huh7 NPC1 promoter luciferase reporter, 24 h. Potency, µM (titrated, usually from 9.22 µM), without a hit: at the highest dose activation, usual class: activators; further: % of control where 0% means no effect; nearly all actives have a fitted effect of over 60% in size
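Luminescence from an NPC1 promoter-driven luciferase reporter in stably transfected Huh7 cells was measured after 24 h compound treatment at 37 °C, followed by 10 min ambient incubation with luciferase detection reagent.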
Rab9 prom act: qHTS Assay for Rab9 Promoter Activators. Huh7 Rab9 promoter-luciferase reporter, luminescence, 24 h. Potency, µM (doses to about 9.22 µM), inactives show at the highest dose activation, negative = inhibition, actives largely listed as activators. 320,000 tested, 2.8% active; further: % of control where 0% means no effect; nearly all actives have a fitted effect of over 60% in size
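Steps: seed 1500 Huh7 Rab9-luc cells per well, rest 2 h at 37 °C; add compound in DMSO; incubate 24 h; add luciferase reagent, 10 min ambient; read luminescence.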
FLuc modulator: qHTS profiling assay for firefly luciferase inhibitor/activator using purifed enzyme and Km concentrations of substrates (counterscreen for miR-21 project); purified FLuc, Km substrates, luminescence inhibition; Potency, µM (highest dose often 57.5 µM), without a hit: top-dose activity change, negative = inhibition, usual class: inhibitors; 360,000 tested, 6.9% active;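 further: plate controls were vehicle for no effect and reference inhibitor for full effect; nearly all actives have a fitted effect of over 55% in size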
Target sequence (P08659 whole entry, looked up): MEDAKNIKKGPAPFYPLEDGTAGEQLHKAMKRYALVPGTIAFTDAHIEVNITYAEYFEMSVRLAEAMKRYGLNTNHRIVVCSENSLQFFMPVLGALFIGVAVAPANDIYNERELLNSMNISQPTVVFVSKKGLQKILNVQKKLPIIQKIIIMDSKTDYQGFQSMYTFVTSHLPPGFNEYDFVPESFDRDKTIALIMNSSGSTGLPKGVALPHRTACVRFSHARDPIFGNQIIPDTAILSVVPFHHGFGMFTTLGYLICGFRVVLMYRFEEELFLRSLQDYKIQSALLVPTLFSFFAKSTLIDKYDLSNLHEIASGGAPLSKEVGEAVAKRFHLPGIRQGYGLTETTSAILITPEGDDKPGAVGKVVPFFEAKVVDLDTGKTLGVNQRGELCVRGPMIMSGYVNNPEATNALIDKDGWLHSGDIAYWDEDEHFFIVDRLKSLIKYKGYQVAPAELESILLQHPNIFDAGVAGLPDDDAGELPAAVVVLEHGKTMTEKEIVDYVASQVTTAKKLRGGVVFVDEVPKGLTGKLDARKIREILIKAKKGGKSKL
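Purified P. pyralis luciferase, 10 nM final, with Km-level 10 uM D-luciferin and 10 uM ATP in 50 mM Tris acetate pH 7.5, 10 mM Mg acetate, 0.01% Tween-20, 0.05% BSA; 6-point qHTS titration about 60 µM downward; luminescence read.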
p53 reactivation: qHTS assay for re-activators of p53 using a Luc reporter. 320,000 tested, 0.063% active. H1299 p53-A138V BP100-luciferase reporter, luminescence, 24 h. Potency, µM (top dose mostly 92.2 µM), without a hit: at the top dose activity change, positive = activation, usual class: activators; further: % of control where 0% means no effect; nearly all actives have a fitted effect of over 45% in size
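p53-null H1299 cells stably carrying temperature-sensitive p53-A138V and a BP100-luciferase reporter were pinned with compounds (4-point, 1:5 series) and held 24 hrs at 37 deg C. Luminescence was read 10 min after detection reagent.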
ELG1 genotox: qHTS screen for small molecules that induce genotoxicity in human embryonic kidney (HEK293T) cells expressing luciferase-tagged ELG1. AID 504466, 2011. Potency, µM (series often up to 46 µM), for the others: top-dose activity change, positive = activation, hits mostly activators. HEK293T ELG1-luciferase reporter, luminescence, 16 h. 330,000 tested, 1.3% active; further: % of control where 0% means no effect; nearly all actives have a fitted effect of over 60% in size
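After overnight (16 hr) compound treatment at 37 °C, ELG1-luciferase HEK293T cells were lysed with ONE-Glo; luminescence quantified 30 min later at room temperature.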
Numbers without * were called inactive; ? = inconclusive; / = no result given; [ ] = remark or other dose. This is a sample that favours compounds with a hit; in the whole collection about 7.3% have one here. The call rests on the fitted dose curve; in most records, active means well fitted curve in the direction sought with a large enough effect; inconclusive means small, poorly fitted or top-dose-only effect, or another doubt; inactive means no such curve, though single readings can be large; an effect the other way counts as inactive or inconclusive. Potency means the concentration at half of the fitted maximal effect.

SMILES	SMN2 splice up	NPC1 promoter act	Rab9 prom act	FLuc modulator	p53 reactivation	ELG1 genotox
Cc1ccc2c(C)c(C(=O)N(C)C(C)c3ccon3)oc2c1C (centres undefined)	/	?	3.2µM*	15µM*	7%	?
C/C(=N\Nc1cc(N2CCOCC2)ncn1)c1ccc(O)cc1	/	0%	3%	19µM*	4%	9%
O=C(Nc1nc2c(F)cc(F)cc2s1)c1ccco1	/	0.71µM*	0.45µM*	4.8µM*	/	?
COc1ccc(-c2noc(-c3ccc(NCCc4ccccc4)c([N+](=O)[O-])c3)n2)cc1	/	/	/	0%	/	/
Cc1cccc(CCNC(=O)c2ccc3c(c2)nc2n3CCOC2)c1	/	/	/	15µM*	/	/
Cn1c(=O)c2cc(S(=O)(=O)NC(C(=O)NCc3cccnc3)c3ccccc3)ccc2n(C)c1=O (centres undefined)	16%	-4%	-1%	8%	2%	3%
COc1ccc2[nH]c(C(=O)Nc3ncc(C)cc3Br)cc2c1	/	0%	14%	19µM*	0%	0%
Cc1cccc(C)c1-n1ncc(C(=O)NCCCN2CCC(C)CC2)c1C1CCN(C(=O)OC(C)(C)C)CC1	/	/	/	-2%	/	/
CN(C(=O)COC(=O)c1cnc(Cl)c(Cl)c1)C1CCCCC1	/	/	/	/	11%	-1%
O=C(c1cc(C(F)(F)F)cc(C(F)(F)F)c1)N1CCC2(CCCN(Cc3nccs3)C2)CC1	-19%	/	/	/	/	/
CC(C)[C@@H](CC(=O)N[C@@H]1CCNC[C@H]1C(=O)N[C@H](CC(=O)N[C@@H](CCC(=O)O)CC(=O)O)Cc1c[nH]c2ccccc12)NC(=O)C[C@H](Cc1ccccc1)NC(=O)[C@@H]1CCCC[C@H]1N	-3%	/	/	/	/	/
Cc1ccc(C2C(=O)N(C3CCCCCC3)CC(=O)N2CCC2=CCCCC2)cc1 (centres undefined)	/	/	/	3%	/	/
O=c1c2ccccc2nnn1COc1ccc(Cl)cc1Br	?	?	3.2µM*	24µM*	2%	?
COc1cccc(/C=C(\C#N)c2nc3ccc(C)cc3[nH]2)c1	24%	/	/	3.4µM*	/	/
O=C(CCN1C(=O)C2C3CCC(C3)C2C1=O)OCC(=O)c1ccccc1 (centres undefined)	/	-1%	-2%	13µM*	-1%	0%
Cc1ccc(-c2noc(-c3ccoc3C)n2)cc1	?	?	-6%	3µM*	2%	15µM*
O=C(/C=C/c1cccc2ccccc12)N1CCOCC1	/	?	?	15µM*	9%	?
Cc1c(C(=O)Nc2ccccn2)sc2nc3n(c(=O)c12)CCC3	/	1.3µM*	0.89µM*	9.5µM*	20%	?
CC(C)CN1C(=O)c2ccc(C(=O)Nc3nccs3)cc2C1=O	6%	?	?	6.7µM*	14%	?
COc1ccc(C(=O)[C@H](Br)[C@H](Br)C(=O)O)cc1	-4%[9.22 µM]	/	/	/	/	/
CC(C)c1ccc(NC(=S)NCc2cccs2)cc1	17%	24%	20%	15µM*	?	?
Cc1ccc(C(=O)NCCn2ccc3ccccc32)cc1[N+](=O)[O-]	?	21%	21%	-18%	24%	-3%
c1ccc(CCNc2nc(-c3cccnc3)cs2)cc1	?	?	?	15µM*	?	?
CCOc1ccc(N2Nc3n[nH]c(N)c3N2)cc1	?	?	?	19µM*	?	?
O=C(NC1CCCCC1)c1cc2ccccc2cc1O	/	?	22%	17µM*	10%	4%
SMILES	SMN2 splice up	NPC1 promoter act	Rab9 prom act	FLuc modulator	p53 reactivation	ELG1 genotox
O=C(Nc1ccc2c3c(cccc13)CC2)c1ccc(Br)o1	2%	19%	29%	19µM*	9%	?
CN(C)c1ccc(C2NC(=O)c3ccccc3N2)cc1 (centres undefined)	/	11%	17%	9.5µM*	-46%	?
CC(=O)c1ccc(N=Nc2ccc(N(C)C)cc2)cc1	14%	0.56µM*	0.4µM*	0.3µM*	1%	?
COc1ccc(-n2nc(C(=O)NCCc3ccc(Cl)cc3)c3c4ccccc4n(C)c3c2=O)cc1	13%	/	/	-1%	/	/
CCC(C)NC(=O)CCC(=O)N1Cc2ccccc2Oc2ncccc21 (centres undefined)	/	/	/	-2%	/	/
COc1ccc(-c2nc(C)c(C(C)=O)n2O)cc1[N+](=O)[O-]	24%	4%	13%	17µM*	4%	1%
CCc1ccc(NC(=O)c2onc(C)c2Cl)cc1	14µM*	2.5µM*	2µM*	3.4µM*	?	5.2µM*
Cc1ccc(CNC(=O)COC(=O)c2cncc(Br)c2)cc1	14%	-4%	0%	3%	5%	0%
COc1ccccc1-c1cc(C(=O)N2CCCC2)no1	/	2.5µM*	2µM*	7.6µM*	?	2.9µM*
COc1ccc2nc(N3C(=O)CC(Cc4ccc(C)cc4)C3=O)sc2c1 (centres undefined)	-7%	0%	-2%	?	-4%	-1%
COc1ccccc1-c1cc(C(=O)N2CCN(c3ccc(F)cc3)CC2)no1	-18%	1%	-1%	-17%	?	-4%
Cc1ccc(S(=O)(=O)N=Nc2c(O)[nH]c3cc(O)c(C(=O)O)cc23)cc1	-9%[9.22 µM]	/	/	/	/	/
CCC(=O)Nc1cccc(NC(=S)NC(=O)c2ccccc2)c1	11µM*	2.8µM*	?	15µM*	?	16%
COc1ccc(OC)c(NC(=O)c2sc3nc4c(cc3c2N)CCCCCC4)c1	-7%	/	/	3%	/	/
O=C(Nc1ccc(S(=O)(=O)NC2CCCCC2)cc1)c1ccco1	-24%	-6%	2%	1%	-15%	0%
COc1cccc(-c2nn(-c3ccc(F)cc3)cc2C(=O)NCC2CCCO2)c1 (centres undefined)	/	0%	-2%	17µM*	-4%	-6%
c1ccc(Oc2ccc(-c3ccnc4ncnn34)cc2)cc1	1%	-1%	-12%	-11%	5%	10%
Cc1ccnn1CCC(=O)N1CCCC(N2CCN(c3cccc(Cl)c3)CC2)C1 (centres undefined)	/	-5%	-1%	5%	5%	-18%
COc1ccc(Cc2nc(C(=O)Nc3ccc(OC)cc3)cs2)cc1	-29%	0%	-7%	24µM*	9%	?
Nc1ccccc1-c1ccccc1N	/	5%	-9%	-1%	-1%	0%
O=C(NCc1nnc(SCC(=O)N2CCN(c3ccccc3)CC2)o1)c1ccc(F)cc1	/	-1%	-3%	6%	6%	-11%
